Where “and” joins values, the source holds several entries; their conditions need not be identical. Equal entries are not always repeated. Hit rate of the full screen: of about 190,000 compounds, about 6,900 (3.6%) were called active. This is one part of a sample in which actives are shown more often than they occur. No stated cut-off is given here; in the data, active means inhibition above about 50%; inactive means the rest.

The target of the assay is Huntingtin (Homo sapiens) (UniProt P42858). Nature of the assay: mutant huntingtin-calmodulin interaction inhibitors – biochemical, AlphaScreen, primary screen (AID 1671202).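 Further: 0% = both proteins with DMSO and 100% = one protein alone.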 To be noted: AlphaScreen His-mHTT/GST-CaM binding, luminescence; at 15 µM, active compounds read high. Background: In Alpha technology, singlet oxygen from a donor bead excites a nearby acceptor bead.
Sequence of Huntingtin (Homo sapiens) (P42858 whole entry, looked up, stated change not applied): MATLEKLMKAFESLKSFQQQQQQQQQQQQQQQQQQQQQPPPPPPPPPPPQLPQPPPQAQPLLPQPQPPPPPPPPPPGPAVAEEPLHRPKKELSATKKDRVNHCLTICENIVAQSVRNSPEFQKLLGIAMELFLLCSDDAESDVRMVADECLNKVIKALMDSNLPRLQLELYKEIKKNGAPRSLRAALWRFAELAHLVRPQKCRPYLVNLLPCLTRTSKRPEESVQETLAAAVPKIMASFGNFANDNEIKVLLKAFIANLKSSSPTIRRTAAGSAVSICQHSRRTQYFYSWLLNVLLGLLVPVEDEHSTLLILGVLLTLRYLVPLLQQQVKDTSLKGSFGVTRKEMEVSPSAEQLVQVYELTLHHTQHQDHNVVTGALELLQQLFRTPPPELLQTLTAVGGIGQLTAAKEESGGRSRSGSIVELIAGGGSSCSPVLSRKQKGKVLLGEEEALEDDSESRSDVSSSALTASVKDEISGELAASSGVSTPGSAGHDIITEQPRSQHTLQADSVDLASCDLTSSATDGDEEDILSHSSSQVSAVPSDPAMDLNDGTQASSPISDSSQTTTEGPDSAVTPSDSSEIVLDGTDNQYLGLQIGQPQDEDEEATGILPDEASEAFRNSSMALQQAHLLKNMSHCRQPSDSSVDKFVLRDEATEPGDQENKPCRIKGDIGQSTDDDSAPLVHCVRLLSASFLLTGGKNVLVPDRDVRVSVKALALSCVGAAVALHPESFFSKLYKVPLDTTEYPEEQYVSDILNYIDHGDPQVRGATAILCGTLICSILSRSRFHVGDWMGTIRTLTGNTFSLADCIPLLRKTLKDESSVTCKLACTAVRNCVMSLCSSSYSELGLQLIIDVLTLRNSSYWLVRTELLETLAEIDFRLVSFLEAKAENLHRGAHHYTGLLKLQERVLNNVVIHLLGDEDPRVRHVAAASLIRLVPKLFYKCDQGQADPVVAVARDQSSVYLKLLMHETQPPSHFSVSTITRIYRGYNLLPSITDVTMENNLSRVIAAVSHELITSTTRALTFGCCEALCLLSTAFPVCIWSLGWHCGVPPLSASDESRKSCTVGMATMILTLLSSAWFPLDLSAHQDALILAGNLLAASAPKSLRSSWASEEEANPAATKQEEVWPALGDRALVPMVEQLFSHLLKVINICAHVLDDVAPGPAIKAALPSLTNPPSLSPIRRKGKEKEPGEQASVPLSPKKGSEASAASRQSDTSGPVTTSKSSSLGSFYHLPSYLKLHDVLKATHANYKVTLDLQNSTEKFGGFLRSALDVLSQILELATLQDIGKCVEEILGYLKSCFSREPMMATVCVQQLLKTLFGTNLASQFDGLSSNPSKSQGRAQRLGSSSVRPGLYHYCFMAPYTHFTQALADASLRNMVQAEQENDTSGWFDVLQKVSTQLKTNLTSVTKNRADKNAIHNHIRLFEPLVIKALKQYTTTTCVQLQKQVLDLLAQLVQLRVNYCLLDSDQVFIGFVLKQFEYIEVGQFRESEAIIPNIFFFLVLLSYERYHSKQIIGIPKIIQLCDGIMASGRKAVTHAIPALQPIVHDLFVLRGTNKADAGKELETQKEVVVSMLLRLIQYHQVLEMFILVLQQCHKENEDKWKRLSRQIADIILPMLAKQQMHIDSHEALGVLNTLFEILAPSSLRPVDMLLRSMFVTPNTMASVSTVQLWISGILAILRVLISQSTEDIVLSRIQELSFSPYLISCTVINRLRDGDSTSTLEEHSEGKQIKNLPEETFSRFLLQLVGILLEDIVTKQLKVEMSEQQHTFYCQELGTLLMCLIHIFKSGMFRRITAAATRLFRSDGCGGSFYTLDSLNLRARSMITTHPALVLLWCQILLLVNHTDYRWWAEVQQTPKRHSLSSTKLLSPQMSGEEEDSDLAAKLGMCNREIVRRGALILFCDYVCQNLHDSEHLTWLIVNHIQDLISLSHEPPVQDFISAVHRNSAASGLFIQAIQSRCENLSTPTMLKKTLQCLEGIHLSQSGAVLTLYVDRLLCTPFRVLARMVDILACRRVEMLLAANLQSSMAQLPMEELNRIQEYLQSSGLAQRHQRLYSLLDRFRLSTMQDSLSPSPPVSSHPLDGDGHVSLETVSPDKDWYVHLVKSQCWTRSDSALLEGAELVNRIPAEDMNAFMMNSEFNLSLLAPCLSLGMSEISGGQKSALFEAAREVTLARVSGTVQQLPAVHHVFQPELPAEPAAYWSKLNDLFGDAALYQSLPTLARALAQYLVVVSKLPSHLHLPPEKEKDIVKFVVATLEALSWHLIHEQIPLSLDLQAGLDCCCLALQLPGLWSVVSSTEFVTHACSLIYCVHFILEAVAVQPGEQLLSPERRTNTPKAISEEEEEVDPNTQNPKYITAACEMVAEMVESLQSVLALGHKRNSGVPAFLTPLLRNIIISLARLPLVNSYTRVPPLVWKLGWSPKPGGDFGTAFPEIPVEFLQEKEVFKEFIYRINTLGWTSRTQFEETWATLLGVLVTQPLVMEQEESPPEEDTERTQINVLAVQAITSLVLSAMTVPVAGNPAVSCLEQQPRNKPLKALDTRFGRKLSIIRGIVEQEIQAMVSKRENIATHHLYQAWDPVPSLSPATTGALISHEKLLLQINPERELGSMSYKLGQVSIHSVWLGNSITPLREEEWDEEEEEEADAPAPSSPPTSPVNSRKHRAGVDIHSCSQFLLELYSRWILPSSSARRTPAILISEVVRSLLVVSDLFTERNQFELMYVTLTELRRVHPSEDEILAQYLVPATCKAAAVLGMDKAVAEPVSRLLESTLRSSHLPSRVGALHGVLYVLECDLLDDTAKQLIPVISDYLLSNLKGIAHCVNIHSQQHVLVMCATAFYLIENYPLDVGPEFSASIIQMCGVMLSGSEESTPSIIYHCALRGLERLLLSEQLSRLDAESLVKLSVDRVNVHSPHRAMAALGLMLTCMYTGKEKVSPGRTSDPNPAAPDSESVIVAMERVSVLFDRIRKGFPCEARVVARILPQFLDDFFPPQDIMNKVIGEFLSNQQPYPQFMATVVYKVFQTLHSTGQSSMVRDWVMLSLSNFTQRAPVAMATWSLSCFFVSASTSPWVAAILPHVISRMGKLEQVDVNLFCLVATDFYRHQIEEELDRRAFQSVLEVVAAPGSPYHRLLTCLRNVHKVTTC
With `O=[N+]([O-])c1ccccc1/C=C/CN1CCC(O)CC1`, the inhibition is -1.3% (inactive).

With `Cc1cccc(C(=O)N2CCCC(C(=O)NC3CCCC3)C2)c1` (centres undefined), the inhibition was 25.1% (inactive).

In the case of `CC1(C)c2ccccc2N2CC(=O)NC21/C=C/c1cccc(Br)c1` (centres undefined), the inhibition is 100% (active).

On to `NS(=O)(=O)c1ccc(NC(=O)CSc2nc3sc4c(c3c(=O)[nH]2)CCC4)cc1`, for which the inhibition was 5% (inactive).

Regarding `Cc1nc(-c2nnc(NC(=O)c3ccnn3C)o2)cs1`, the inhibition is 50.2% (active).

In the case of `COc1cc(C(=O)N2CCC(CC(=O)NCc3ccccn3)CC2)cc(OC)c1OC`, the inhibition is 19.9% (inactive).

As to `Cc1ccc(N2CC(c3nnc(NC(=O)CCc4ccccc4)o3)CC2=O)cc1` (centres undefined), the inhibition was 0.32% (inactive).

As for `COc1ccc(-c2c(C)c3ccc(OCCN4CCCCC4)cc3oc2=O)cc1OC`, the inhibition is -2.1% (inactive).

As for `CCOCCCNC(=O)N1CCC2(CC1)Nc1cc(F)ccc1-n1cccc12`, the inhibition is 64.6% (active).

As for `COc1ccc(S(=O)(=O)CCC(=O)Nc2ccccc2C(F)(F)F)cc1`, the inhibition is 1% (inactive).

As to `O=[N+]([O-])c1cc(S(=O)(=O)CCCN2CCOCC2)ccc1F`, the inhibition is 97% (active).

Regarding `COc1ccc(Cl)cc1C(=O)N1CCn2c(C)nnc2C1`, the inhibition is -9.2% (inactive).

As to `CC(C)=CC(=O)CC(C)(O)c1ccccc1` (centres undefined), the inhibition was 1.5% (inactive).

For `Cc1nnc2ccc(S(=O)(=O)N(Cc3ccccc3)c3ccc(F)cc3)cn12`, the inhibition is -2.4% (inactive).

Take `COc1cc(CN2CCC(O)CC2)ccc1OCc1ccccc1`: the inhibition is -5.7% (inactive).

As for `COc1cc([N+](=O)[O-])ccc1N=Cc1c(C)[nH]n(-c2ccc(C)c(C)c2)c1=O`, the inhibition was 11% (inactive).

Regarding `O=C1CC[C@H](O)CCN1[C@H](CSc1ccc(Br)cc1)Cc1ccccc1`, the inhibition was 24.2% (inactive).

Turning to `C=CCc1ccc(OCC(=O)NCCC2=CCCCC2)c(OC)c1`, the inhibition is -16% (inactive).

`O=C(CCc1ccccc1)N1N=C(c2cccc([N+](=O)[O-])c2)CC1(O)C(F)(F)F` (centres undefined): the inhibition is 26% (inactive).

For `O=C(Nc1ccc(C(F)(F)F)cc1)N1CCc2[nH]cnc2C1c1ccncc1` (centres undefined), the inhibition is 11.1% (inactive).

Consider `CCC(Sc1nnnn1-c1ccccc1)C(=O)Nc1nnc(C(C)C)s1` (centres undefined), for which the inhibition was 6.4% (inactive).

On to `Cc1ccccc1-n1ccn(CC(=O)NCc2ccco2)c(=O)c1=O`, for which the inhibition is 1% (inactive).

For `COc1ccc(N2C(=O)C3N=NN(Cc4c(F)cccc4Cl)C3C2=O)cc1` (centres undefined), the inhibition was -2.2% (inactive).

With `CCN(CC)CCC(c1ccc2c(c1)OCO2)c1c(OC)cc(OC)c2c(-c3ccccc3)cc(=O)oc12` (centres undefined), the inhibition was 101% (active).

Take `COc1cc(CN2CCc3nc(N4CCCC4)ncc3C2)cc(OC)c1OC`: the inhibition was 11.5% (inactive).

Consider `Cc1nc2sccn2c1-c1csc(Nc2ncccn2)n1`, for which the inhibition is 3% (inactive).

With `COc1ccc(C2=NN3C(C2)c2ccccc2OC3c2cccc([N+](=O)[O-])c2)cc1` (centres undefined), the inhibition was 10% (inactive).

With `O=C(Cc1ccc2c(c1)OCO2)N1CCC(Oc2nc3ccccc3s2)CC1`, the inhibition was 61.1% (active).

Regarding `O=C(O)C1CCCCC1C(=O)Nc1nnc(-c2cccs2)s1` (centres undefined), the inhibition is -1.3% (inactive).

Take `CCN1/C(=C2\N=C(c3ccccc3)OC2=O)C=Cc2ccccc21`: the inhibition is 39% (inactive).

Consider `CCC(=O)NCc1csc(C2CCN(C(=O)c3cccs3)CC2)n1`, for which the inhibition was 5.45% (inactive).

Regarding `CC1CCCN(C(=O)c2ccc(-c3ccsc3)nc2)C1` (centres undefined), the inhibition was -3.7% (inactive).

Regarding `CC(C)Cn1cc2c3c(cccc31)CN(C(=O)Nc1ccc(F)cc1)CC2`, the inhibition was 0.25% (inactive).

As for `COc1ccc2nc3sc(C(=O)N(C)c4cccc(C)c4)cc3cc2c1`, the inhibition is 5% (inactive).

Consider `CCN(CC)C(=O)CSc1nnc(NC(C)=O)s1`, for which the inhibition was -5.1% (inactive).

With `O=C(CCn1c(=O)c2sccc2n(Cc2cccc(Cl)c2)c1=O)NCc1ccccc1`, the inhibition was -2% (inactive).

As for `O=C(COc1ccc([N+](=O)[O-])cc1)c1ccc(O)cc1O`, the inhibition is 2.4% (inactive).

For `O=C(NC(C(=O)N1CCCCC1)C12CC3CC(CC(C3)C1)C2)c1ccc(F)cc1` (centres undefined), the inhibition was 2.5% (inactive).

Take `Cc1cccc(-n2nnc(C(=O)NCCN3CCCC3)c2N)c1`: the inhibition is 2% (inactive).

On to `O=C(NCc1ccco1)N1CCC2(CC1)Nc1ccccc1-n1cccc12`, for which the inhibition was 67.5% (active).

Consider `Oc1cccc(N=Cc2cc(Cl)cc(Cl)c2O)c1`, for which the inhibition is 98% (active).

In the case of `Cc1nn(C)c(C)c1Nc1ccc(N2C(=O)CCCC2=O)cc1[N+](=O)[O-]`, the inhibition is 1% (inactive).

`CC1CCCC(C)N1C(=O)c1cccc2c1-c1ccccc1C2=O` (centres undefined): the inhibition is -6% (inactive) and 2.5% (inactive).

On to `COCCn1ccc2c(OCC(=O)Nc3cccc([N+](=O)[O-])c3)cccc2c1=O`, for which the inhibition was -19% (inactive).

In the case of `OCCNc1ncnc2sc3c(c12)CCCCC3`, the inhibition is 1.3% (inactive).

As to `Cc1cccc(-n2nc3c(c2NC(=O)C2CC2)CSC3)c1C`, the inhibition was 8% (inactive).

For `CCCNC(=O)Cc1cn(C)c2ncccc12`, the inhibition is -16.2% (inactive).

With `Cc1ccc(C)c(N=c2oc3ccccc3cc2C(=O)Nc2nccs2)c1`, the inhibition was -4% (inactive).

As for `Cn1nc(-c2nnc(-c3ccccc3Cl)o2)c2c1CCN(C(=O)CCc1ccccc1)C2`, the inhibition was 76.5% (active).

In the case of `O=C(NCC1(c2ccccc2)CCOCC1)C(=O)Nc1cccnc1`, the inhibition is -3.4% (inactive).

With `COc1ccc(C2CC(=O)C(C=Nc3cc(Cl)ccc3O)=C(O)C2)cc1` (centres undefined), the inhibition was 4% (inactive).

For the molecule `COc1ccc(N2CCN(CC(O)COC3CC4CCC3(C)C4(C)C)CC2)cc1` (centres undefined), the inhibition is 64.3% (active).

With `Cc1c(C(=O)N2CCN(C)CC2)c(CC(C)C)nn1-c1ccc(Cl)c(Cl)c1`, the inhibition was 94.8% (active).

As to `O=C(Cc1ccc(F)cc1Cl)N1CCCC1c1cccc(F)c1` (centres undefined), the inhibition was -1.36% (inactive).

As to `COc1cc2c(cc1OC)C(C(=O)O)C(c1cccc([N+](=O)[O-])c1)N(C)C2=O` (centres undefined), the inhibition is 0% (inactive).

With `CCOc1ccc(CN2CCCC2c2c(C)noc2CC)cc1` (centres undefined), the inhibition is -51.7% (inactive).

For `COc1cccc(C(=O)N2CCC(c3nnc(C(F)(F)F)o3)CC2)c1OC`, the inhibition was -7.5% (inactive).

For the molecule `COc1ccc(NC(=O)C[C@H]2C(=O)N(CCc3ccccc3)C[C@@H]2C)cc1`, the inhibition was -5.1% (inactive).

Turning to `COc1ccc(C2=NC(c3ccncc3)=Nc3ccc(Br)cc3N2)cc1`, the inhibition was 50.3% (active).

For `COc1ccc(NC(=O)c2ccc(OC)cc2)cc1`, the inhibition is -2% (inactive).

For the molecule `O=C(O)c1ccccc1-c1ccccc1C(=O)Nc1cccc2cccnc12`, the inhibition was 8.7% (inactive).

On to `CC1(C(=O)NCC2CCCO2)CCC(=O)N1Cc1cccs1` (centres undefined), for which the inhibition is 3% (inactive).

Consider `CCCC(=O)N1CCN(c2nc3c(s2)c(C)nn3-c2ccc(F)cc2)CC1`, for which the inhibition is 0.3% (inactive).

`CCC(=O)Oc1ccc2c(C)c(-c3ccccc3)c(=O)oc2c1`: the inhibition was -4.1% (inactive).

On to `Cc1cc(C)nc(Nc2nc(CC(=O)Nc3nc(-c4ccco4)cs3)cs2)n1`, for which the inhibition was 83.2% (active).

As for `COCCN=C1Nc2ccccc2NC12CCCN(C(=O)CSc1ccccc1)C2` (centres undefined), the inhibition was 76.2% (active).

With `Cc1ccc2[nH]cc(CCN3CC(C(=O)Nc4cccc(C)c4C)CC3=O)c2c1` (centres undefined), the inhibition was 30.5% (inactive).

Regarding `CCOc1cccc2c1OC(c1ccc(OC)c(OC)c1)N1N=C(c3ccco3)CC21` (centres undefined), the inhibition is 45% (inactive).

With `COCCc1noc(COC2CCCN(C(=O)c3ccccn3)C2)n1` (centres undefined), the inhibition was -8.61% (inactive).

For the molecule `CN(C)C(=O)CSc1nnc(N)s1`, the inhibition was -4.07% (inactive).

As to `COc1ccc([N+](=O)[O-])cc1NC(=O)CC(C)C`, the inhibition was -0.3% (inactive).

`O=[N+]([O-])c1ccccc1S(=O)(=O)Nc1cccc2cccnc12`: the inhibition was 98.6% (active) and 99% (active).

`Cc1ccc(C(=O)Nc2cc(-c3ccccn3)no2)cc1`: the inhibition was 1.2% (inactive).

For the molecule `CCc1onc(C)c1C1CCCN1Cc1cc(Br)ccc1F` (centres undefined), the inhibition is -71.3% (inactive).

Consider `CCNC(=O)c1csc(-c2cccc(OC)c2)n1`, for which the inhibition is -7.8% (inactive).

Regarding `Cc1cccc(NC(=O)c2nc(-c3cccc(F)c3)n3c2CCCCC3)n1`, the inhibition was 43.6% (inactive).

In the case of `O=C(NCC(c1cccs1)N1CCOCC1)C(=O)Nc1ccon1` (centres undefined), the inhibition is -10.7% (inactive).

As for `O=c1c(-c2ccc3c(c2)OCCO3)c(C(F)(F)F)oc2cc(O)cc(O)c12`, the inhibition was 54.5% (active).

`CC1=C(C#N)C(=O)NC(=O)/C1=C\c1ccc(-c2cccc(Cl)c2)o1`: the inhibition was 37% (inactive).

As to `O=C(Nc1nnc(SCc2ccc(C(F)(F)F)cc2)s1)c1cccs1`, the inhibition was -13.3% (inactive).

In the case of `O=C(Nc1ccc(F)cc1F)N1CCc2nc[nH]c2C1`, the inhibition was -5.8% (inactive).

As to `COCCNC(=O)c1ccc2c(c1)ncn2-c1ccc(C)c(Cl)c1`, the inhibition was 24% (inactive).

Consider `CC(C)Cn1c(C2CCN(C(=O)c3n[nH]c4c3CCCC4)C2)nc2ccncc21` (centres undefined), for which the inhibition is 5.16% (inactive).

As for `CCN(CC)S(=O)(=O)N1CCC(C(=O)NCc2cccnc2)CC1`, the inhibition is -11% (inactive).

Consider `COc1cc(OC)c2c(C)cc(=O)oc2c1C(CCN1CCCCC1)c1ccc(N(C)C)cc1` (centres undefined), for which the inhibition is 78.3% (active).

As to `N#Cc1ccc(C(=O)N2CCCC2c2nc(-c3cccc(C(F)(F)F)c3)no2)cc1` (centres undefined), the inhibition is 2.8% (inactive).

Consider `CCNc1nc(NCC)n2c(SCC(=O)c3ccc(C(C)(C)C)cc3)nnc2n1`, for which the inhibition was -3% (inactive).

`COc1ccc(OC)c(CN2CCc3nc(N4CCOCC4)ncc3C2)c1`: the inhibition is 13.8% (inactive).

For `Cc1ccc(C(=O)N2CCN(c3nc(CN4CCCCC4)cs3)CC2)cc1F`, the inhibition is 2% (inactive).

Turning to `COc1ccc(CC(=O)Nc2ccccc2F)cc1`, the inhibition was 0.5% (inactive).

In the case of `COc1cc(OC)c2c(c1)OC(=O)CC2c1cc(OC)c(OC)c(OC)c1` (centres undefined), the inhibition was 3.2% (inactive).

Turning to `CCc1nn(-c2ccc(F)cc2)c(CC)c1C(=O)N1CCN(C)CC1`, the inhibition was 9.8% (inactive).

As for `Cc1ccc(C)c(CNC(=O)c2cc3n(n2)CCCN(Cc2ccc(F)cc2)C3=O)c1`, the inhibition is 50.5% (active).

Consider `Cc1ccc(CNC(=O)C2CC(=O)N(C3CCCCCCC3)C2)cc1` (centres undefined), for which the inhibition is 8.83% (inactive).

For orientation: inhibition means the relative decrease from the control value, in per cent.

The record behind these values is PubChem BioAssay AID1671202 (University of Kansas High Throughput Screening Laboratory, 2021).
